Laboratory results as given in PubChem BioAssay (NCATS).
Where “and” joins values, the source holds several entries; their conditions need not be identical. Equal entries are not always repeated. Values without a mark were called inactive. Inconclusive results are not listed. Entries that show only a call come without a potency. Calls of active or inactive are those of the source. Unless noted, the call rests on the fitted dose curve; in most records, active means well fitted curve in the direction sought with a large enough effect; inconclusive means small, poorly fitted or top-dose-only effect, or another doubt; inactive means no such curve, though single readings can be large; an effect the other way counts as inactive or inconclusive.

Assays:
OV90 = test: Primary qHTS to identify gynecologic anti-cancer compounds using libraries of approved drugs and bioactive compounds (AID 1345084); conditions: Gynecologic cancer cell panel viability, ATPlite luminescence, 48 h; series mostly up to 57.5 µM; further: nearly all actives have a fitted effect of over 55% in size
In short: (§1)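 ATP-based viability (ATPlite), 1,000 cells/well, 16 h pre-incubation, 48 h compound at 37 C, 5% CO2, 15 min RT before read.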

PA-1 = test: as above; conditions: Gynecologic cancer cell panel viability, ATPlite luminescence, 48 h; series mostly up to 57.5 µM
In short: as §1

SKOV3 = test: as above; conditions: Gynecologic cancer cell panel viability, ATPlite luminescence, 48 h; series mostly up to 57.5 µM
In short: as §1

Tov-21-G = test: as above; conditions: Gynecologic cancer cell panel viability, ATPlite luminescence, 48 h; series mostly up to 57.5 µM
In short: as §1

Tov112D = test: as above; conditions: Gynecologic cancer cell panel viability, ATPlite luminescence, 48 h; series mostly up to 57.5 µM
In short: as §1

[1] = Drug repurposing screens with cells derived from glioblastoma tumor samples (AID 1345199); conditions: GBM patient neurospheres viability, ATP luminescence, 48 h; further: nearly all actives have a fitted effect of over 40% in size; further: potency means the concentration at half of the fitted maximal effect
In short: (§2)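 Four patient lines of CD133+ GBM neurospheres were screened at several concentrations; hits were retested in those lines plus three slower-growing GBM lines, using 48-hour treatment and ATP-based viability.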

astro = test: as above; conditions: viability, ATP luminescence, 48 h; series mostly up to 45.9 µM
In short: as §2

[2] = molecular target: Nuclear receptor subfamily 1 group I member 2 (Rattus norvegicus) (UniProt Q9R1A7); test: qHTS assay for small molecule activators of the rat pregnane X receptor (rPXR) signaling pathway (AID 651751; call rule not given here); conditions: rPXR reporter cells, luciferase (One-Glo), 24 h
[3] = qHTS assay for small molecule activators of the human pregnane X receptor (PXR) signaling pathway (AID 720659; call rule not given here)
[4] = qHTS assay to identify inhibitors of the type 1 interferon - major histocompatibility complex class I in skeletal muscle: Counter screen cell viability and HiBit confirmation (AID 1347412); conditions: iHSKM muscle cells + IFN-b, HiBiT or CellTiter-Glo, 24 h; Potency: HiBiT; Viability, at 45.9 µM (top of the series); further: nearly all actives have a fitted effect of over 60% in size
In short: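 Luminescence read-out: Nano-Glo HiBiT lytic signal from C-terminally HiBiT-tagged HLA-B in CRISPR-edited human myoblasts, plus CellTiter Glo ATP as viability counter screen. IFN-beta 4.0 ng/ml; 24 hrs treatment at 37 C, 5% CO2.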

[5] = at 45.9 µM (top of the series), tumour line B
[6] = at 45.9 µM (top of the series), tumour line D
[7] = at 46.1 µM (top of the series), tumour line C

Chain of Nuclear receptor subfamily 1 group I member 2 (Rattus norvegicus) (Q9R1A7 whole entry, looked up): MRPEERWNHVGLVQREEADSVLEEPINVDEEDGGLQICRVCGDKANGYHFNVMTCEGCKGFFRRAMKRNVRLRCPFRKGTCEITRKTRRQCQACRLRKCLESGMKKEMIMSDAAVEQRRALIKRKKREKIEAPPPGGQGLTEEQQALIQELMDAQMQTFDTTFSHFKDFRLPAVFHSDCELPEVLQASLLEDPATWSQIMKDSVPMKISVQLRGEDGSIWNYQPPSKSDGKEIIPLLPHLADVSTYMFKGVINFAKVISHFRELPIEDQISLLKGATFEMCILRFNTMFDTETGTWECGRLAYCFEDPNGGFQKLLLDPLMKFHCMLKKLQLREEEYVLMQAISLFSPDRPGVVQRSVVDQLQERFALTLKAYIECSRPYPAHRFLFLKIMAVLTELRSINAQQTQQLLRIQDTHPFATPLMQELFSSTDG

SMILES	Potency (OV90)	Potency (PA-1)	Potency (SKOV3)	Potency (Tov-21-G)	Potency (Tov112D)	activity, negative = cell killing [1, 5] [%]	activity, negative = cell killing [1, 6] [%]	activity, negative = cell killing [1, 7] [%]	Potency (astro)	Potency ([1]; tumour line A)	max response [2]	outcome [3]	Potency ([1]; tumour line D)	Potency [4]	activity, negative = cell killing ([1]; at 91.6 µM (top of the series), tumour line B) [%]	activity, negative = cell killing ([1]; at 91.6 µM (top of the series), tumour line D) [%]	activity, negative = cell killing ([1]; at 99.2 µM (top of the series), tumour line C) [%]
O=C(COCCOCCOCC(=O)Nc1c(I)cc(I)c(C(=O)O)c1I)Nc1c(I)cc(I)c(C(=O)O)c1I	inactive	inactive	inactive	inactive	inactive	-4.03	-4.14	15.8	inactive	–	–	–	–	–	–	–	–
NC(=O)COCCN1CCN(C(c2ccccc2)c2ccc(Cl)cc2)CC1 (stereo not drawn)	inactive	inactive	inactive	inactive	inactive	-14	–	–	inactive	5.01 µM (active)	–	–	–	–	–	–	–
CCO[C@H](Cc1ccc(OCCc2ccc(OS(C)(=O)=O)cc2)cc1)C(=O)O	inactive	inactive	inactive	inactive	inactive	–	–	–	inactive	–	–	–	–	–	–	–	–
Nc1c(NC/C=C\COc2cc(CN3CCCCC3)ccn2)c(=O)c1=O	inactive	inactive	inactive	inactive	inactive	-4.69	-28.9	3.18	inactive	–	–	–	–	–	–	–	–
Cc1ncc(CO)c(CO)c1O	inactive	inactive	inactive	inactive	inactive	0.285	-6.71	3.74	inactive	–	-2.11%	inactive	–	–	–	–	–
CC(=O)CC/C=C(\C)CC/C=C(\C)CC/C=C(\C)CCC=C(C)C	inactive	inactive	inactive	inactive	inactive	-12.4	-10.7	4.26	inactive	–	–	–	–	–	–	–	–
Oc1ccccc1	inactive	inactive	inactive	inactive	inactive	8.9	-14.6	-15.8	inactive	–	-2.24% and -1.02% and -2.45%	inactive	–	–	–	–	–
CN(CC1(C)CCCO1)S(=O)(=O)c1ccc(Cl)c(S(N)(=O)=O)c1 (stereo not drawn)	inactive	inactive	inactive	inactive	inactive	-9.01	-23.5	16.1	inactive	–	–	–	–	–	–	–	–
COC(=O)C1=C(C)NC(COC(N)=O)=C(C(=O)OC(C)C)C1c1cccc(Cl)c1Cl (stereo not drawn)	inactive	inactive	inactive	inactive	inactive	0.976	–	–	–	8.91 µM (active)	–	–	12.6 µM (active)	inactive	–	–	–
C[C@]12CCC(=O)C=C1CC[C@@H]1[C@@H]2[C@@H](O)C[C@@]2(C)[C@H]1CC[C@]2(O)C(=O)COC(=O)CCC(=O)O	inactive	inactive	inactive	inactive	inactive	-2.56	-26.6	-2.87	inactive	–	–	–	–	–	–	–	–
O=C(NO)c1ccccc1	inactive	inactive	inactive	inactive	inactive	–	–	–	inactive	–	-1.37%	inactive	–	–	-25.1	-20.6	-13.7
O=C(NN1CCCC1)NS(=O)(=O)c1ccc(Cl)cc1	inactive	inactive	inactive	inactive	inactive	1.6	-25.9	2.27	inactive	–	–	–	–	–	–	–	–
O=C(O)[C@@H](O)[C@H](O)[C@H](O)[C@@H](O)C(=O)O	inactive	inactive	inactive	inactive	inactive	–	–	–	inactive	–	–	–	–	–	–	–	–
O=C1CC2(CCCC2)CC(=O)N1CCNCC1COc2ccccc2O1 (stereo not drawn)	inactive	inactive	inactive	inactive	inactive	–	–	–	inactive	–	–	–	–	–	–	–	–
Cc1cccc(N(C)C(=S)Oc2ccc3c(c2)CCC3)c1	inactive	inactive	inactive	inactive	inactive	-19.8	–	–	inactive	17.8 µM (active)	–	–	20 µM (active)	–	–	–	–
CC1CC(=O)NN=C1c1ccc(NCC(C)(C)NCC(O)COc2cc(Cl)ccc2C#N)cc1 (stereo not drawn)	inactive	inactive	inactive	inactive	inactive	-23.3	-27.2	–	inactive	1.78 µM (active)	–	–	–	–	–	–	–
O=[N+]([O-])c1nccn1CO[C@@H](CO)[C@H](O)CO	inactive	inactive	inactive	inactive	inactive	-1.15	-7.16	-8.18	inactive	–	–	–	–	–	–	–	–
c1ccc(C(O[C@H]2CCCN(CCc3ccc4c(c3)OCO4)C2)c2ccccc2)cc1	inactive	inactive	inactive	inactive	inactive	-23.2	–	–	inactive	11.2 µM (active)	–	–	–	–	–	–	–

SMILES	Potency (OV90)	Potency (PA-1)	Potency (SKOV3)	Potency (Tov-21-G)	Potency (Tov112D)	activity, negative = cell killing [1, 5] [%]	activity, negative = cell killing [1, 6] [%]	activity, negative = cell killing [1, 7] [%]	Potency (astro)	Potency ([1]; tumour line A)	max response [2]	outcome [3]	Potency ([1]; tumour line D)	Potency [4]	activity, negative = cell killing ([1]; at 91.6 µM (top of the series), tumour line B) [%]	activity, negative = cell killing ([1]; at 91.6 µM (top of the series), tumour line D) [%]	activity, negative = cell killing ([1]; at 99.2 µM (top of the series), tumour line C) [%]
CC1(C)S[C@@H]2[C@H](NC(=O)C(c3ccccc3)S(=O)(=O)O)C(=O)N2[C@H]1C(=O)O (stereo partly drawn)	inactive	inactive	inactive	inactive	inactive	-7.89	-16.5	4.53	inactive	–	–	–	–	–	–	–	–
C[N+](C)(CCOc1ccccc1)Cc1cccs1	inactive	inactive	inactive	inactive	inactive	-1.12	-8.83	-14.1	inactive	–	–	–	–	–	–	–	–
C[C@H](CN1CCCC1)C(=O)c1ccc(C(F)(F)F)cc1	inactive	inactive	inactive	inactive	inactive	-26.9	–	-22.1	inactive	–	–	–	–	–	–	–	–
CC(=O)O[C@@H]1C(=O)O[C@@H]2[C@H]1OC(=O)[C@@H]2OC(C)=O	inactive	inactive	inactive	inactive	inactive	-13.4	5.03	-4	inactive	–	–	–	–	–	–	–	–
COc1cc(C(=O)OC(COCCC(C)C)CN2CCOCC2)cc(OC)c1OC (stereo not drawn)	inactive	inactive	inactive	inactive	inactive	-6.94	-4.84	-4.89	inactive	–	–	–	–	–	–	–	–
O=C(O)Cc1ccccc1Oc1ccc(Cl)cc1Cl	inactive	inactive	inactive	inactive	inactive	-7.43	-9.2	1.53	inactive	–	–	–	–	–	–	–	–
Cc1cc(C(C)(C)C)c(O)c(C(C)(C)C)c1	inactive	inactive	inactive	inactive	inactive	–	–	-15.8	inactive	–	-5.78% and 3.32%	–	–	–	–	–	–
CC(=O)OCC(=O)Nc1cc(C#N)cc(NC(=O)COC(C)=O)c1Cl	inactive	inactive	inactive	inactive	inactive	-11	-1.03	-3.42	inactive	–	–	–	–	–	–	–	–
COc1cc(C=O)ccc1O	inactive	inactive	inactive	inactive	inactive	-12.2	2.3	-15.5	inactive	–	1.03% and -2.41%	inactive	–	–	–	–	–
CC(=O)[C@@]1(O)CC[C@H]2[C@@H]3C[C@H](C)C4=CC(=O)CC[C@]4(C)[C@H]3CC[C@@]21C	inactive	inactive	inactive	inactive	inactive	-5.63	-15.6	-11.3	inactive	–	–	–	–	inactive	–	–	–
CO[C@]1(NC(=O)CSC(F)F)C(=O)N2C(C(=O)O)=C(CSc3nnnn3CCO)CO[C@H]21	inactive	inactive	inactive	inactive	inactive	4.83	-21.2	-14	inactive	–	–	–	–	–	–	–	–
CCOC(=O)[C@H](CCc1ccccc1)N[C@@H](C)C(=O)N(CC(=O)O)C1Cc2ccccc2C1	inactive	inactive	inactive	inactive	inactive	-1.19	-9.08	19.3	inactive	–	–	–	–	–	–	–	–
OC[C@]1(O)OC[C@@H](O)[C@H](O)[C@@H]1O	inactive	inactive	inactive	inactive	inactive	–	–	–	inactive	–	–	–	–	–	–	–	–
O=S(=O)(O)c1ccc2nc(-c3ccccc3)[nH]c2c1	inactive	inactive	inactive	inactive	inactive	-3.28	-9.15	-23.9	inactive	–	–	–	–	–	–	–	–
CN1C(CSCC(F)(F)F)Nc2cc(Cl)c(S(N)(=O)=O)cc2S1(=O)=O (stereo not drawn)	inactive	inactive	inactive	inactive	inactive	-3.33	–	-15.1	inactive	–	–	–	–	–	–	–	–
CCCCC(=O)OCC(=O)[C@H]1[C@H](C)C[C@H]2[C@@H]3C[C@H](F)C4=CC(=O)C=C[C@]4(C)[C@@]3(F)[C@@H](O)C[C@@]21C	inactive	inactive	inactive	inactive	inactive	-0.839	-9.99	14.8	inactive	–	–	–	–	inactive	–	–	–
CC(=O)OC/C=C(C)/C=C/C=C(C)/C=C/C1=C(C)CCCC1(C)C	inactive	inactive	inactive	inactive	inactive	-7.14	-23.4	-13.6	inactive	–	–	–	–	–	–	–	–
